Screening results from PubChem.
KDM4E inh = qHTS Assay for Inhibitors of Human Jumonji Domain Containing 2E (JMJD2E). Lysine-specific demethylase 4E (Homo sapiens), B2RXH2. 230,000 compounds, 1.6% hits. JMJD2E catalytic domain, FDH-coupled NADH fluorescence (FDH is formaldehyde dehydrogenase). AID 2147, 2009. Potency, µM (top dose mostly 57.1 µM), inactives show top-dose activity change, negative = inhibition, actives largely listed as inhibitors;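 also: 0% = wells with enzyme and -100% = buffer wells without enzyme; nearly all actives have a fitted effect of over 50% in size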
Target sequence (B2RXH2 1-337 limits assumed): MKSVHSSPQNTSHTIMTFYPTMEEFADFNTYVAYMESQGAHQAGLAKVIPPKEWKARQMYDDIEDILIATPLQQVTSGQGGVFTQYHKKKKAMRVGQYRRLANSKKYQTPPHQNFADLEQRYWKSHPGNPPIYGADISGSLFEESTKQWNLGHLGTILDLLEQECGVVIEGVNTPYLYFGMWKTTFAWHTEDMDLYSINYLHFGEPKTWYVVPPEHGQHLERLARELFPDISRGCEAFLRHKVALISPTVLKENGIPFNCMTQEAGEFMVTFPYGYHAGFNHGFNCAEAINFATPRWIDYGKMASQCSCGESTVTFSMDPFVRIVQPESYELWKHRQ
ALDH1A1 block = qHTS Assay for Inhibitors of Aldehyde Dehydrogenase 1 (ALDH1A1); Potency, µM (top dose mostly 75.3 µM), without a hit: top-dose activity, negative = inhibition, usual class: inhibitors; 220,000 compounds, 7.3% hits; AID 1030, 2008; Aldehyde dehydrogenase 1A1 (Homo sapiens), P00352; Purified ALDH1A1, NADH fluorescence, propionaldehyde substrate;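 also: plate controls were no enzyme wells and a reference inhibitor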
HTT cytoprotect = qHTS Multiplex Assay to Identify Dual Action Probes in a Cell Model of Huntington: Cytoprotection (ATP); PC12 HTT-Q103 induced, cytoprotection, ATP luminescence, 40 h; Potency, µM (highest dose often 56.4 µM), without a hit: cytoprotection (ATP increase), usual class: activators; 230,000 compounds, 0.14% hits; AID 1471, 2008; active = well fitted curve in the direction sought with a large enough effect; inconclusive = small, poorly fitted or top-dose-only effect, or another doubt; inactive = no such curve, though single readings can be large; an effect the other way counts as inactive or inconclusive; also: % of control where 0% means no effect; nearly all actives have a fitted effect of over 45% in size
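Huntington model: PC12 line, ecdysone-inducible HTTQ103 exon1–GFP, tebufenozide 100 nM. Test articles in a dose series. Endpoint luminescence from cellular ATP.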
HPGD inh = qHTS Assay for Inhibitors of HPGD (15-Hydroxyprostaglandin Dehydrogenase); 150,000 compounds, 4.3% hits; Potency, µM, inactives show at the top dose activity change, negative = inhibition, hits mostly inhibitors; purified HPGD, NADH fluorescence kinetic, PGE2 substrate; AID 894, 2007; also: % is scaled to controls: 0 for no effect and ±100 for the full control effect
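20 nM HPGD preincubated 15 min at room temperature with compound in 50 mM Tris-HCl pH 8, 0.01% Tween 20. Started with 1 mM NAD+ and 30 uM prostaglandin E2; NADH fluorescence (360/450 nm) read 5 times over 30-s intervals, last minus first.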
LMNA splice mod = qHTS Assay for Modulators of Lamin A Splicing; Potency, µM (doses to about 46.1 µM), for inactives: at the top dose ratio change, negative = inhibition, usual class: inhibitors; 200,000 compounds, 0.01% hits; HeLa LMNA splicing GFP/RFP minigene ratio, 48 h; active = well fitted inhibition curve with a large enough effect in the signal ratio, with a control signal flat, not every such curve was filed as active; inconclusive = small, poorly fitted or top-dose-only effect, or effect the other way, or a change in a side signal; the % refers to the signal ratio; also: % is scaled to controls: 0 for no effect and ±100 for the full control effect
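Read-out is the ratio of GFP to DsRed2 object intensity, acquired by 488 nm laser-scanning cytometry on HeLa lamin A-EGFP minigene reporter cells. Compound incubation 48 hrs at 37 °C in Opti-MEM with 2% FBS; DMSO 0.5% final.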
HTT aggregate = qHTS Multiplex Assay to Identify Dual Action Probes in a Cell Model of Huntington: Aggregate Formation (GFP); PC12 HttQ103-GFP aggregates, Acumen cytometry, 40 h; 220,000 compounds, 1.1% hits; Potency, µM (doses to about 46.1 µM), inactives show at the top dose activity change, negative = inhibition, hits mostly inhibitors; AID 1688, 2009; active = well fitted curve in the direction sought with a large enough effect; inconclusive = small, poorly fitted or top-dose-only effect, or another doubt; inactive = no such curve, though single readings can be large; an effect the other way counts as inactive or inconclusive; also: % is scaled to controls: 0 for no effect and ±100 for the full control effect; nearly all actives have a fitted effect of over 60% in size
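PC12 cells stably carrying ecdysone-inducible HTT exon 1 Q103–GFP were induced with tebufenozide (100 nM final) and treated with library compounds in titration. GFP aggregates in lysates were counted by laser scanning cytometry.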
Active calls of the source: *; ? = inconclusive; . = not tested or not shown; [ ] = remark or other dose. In the library only some 9.2% were active in any assay of this set; here they are far more common. Unless noted, calls follow the shape of the dose curve; as a rule, active = well fitted inhibition curve with a large enough effect (not every such curve was filed as active); inconclusive = small, poorly fitted or top-dose-only effect, or another doubt; inactive = no such curve, though single readings can be large or run the other way. Potency is read from the fitted curve at half-maximal effect.

SMILES	KDM4E inh	ALDH1A1 block	HTT cytoprotect	HPGD inh	LMNA splice mod	HTT aggregate
Cc1cccc(N2CCN(C(=O)c3ccc(NC(=O)C4CCCO4)cc3)CC2C)c1 (centres undefined)	8.6%	1.2%	-4.8%	-10.8%	-1.8%	-31.1%
Cc1ccc(C)c(NC(=O)c2ccccc2O)c1	-9.4%	7.4%	-60.8%[0.074 µM]	-11.3%	?	-11.0%[9.22 µM]
Cc1cccc(NS(=O)(=O)c2ccc3c(c2)CCCN3C(=O)C2CCC2)c1C	.	.	.	.	-5.4%[46 µM]	.
CCOC(=O)Cc1csc(N)n1	4.0%	5.6%	10.0%	-9.8%	-4.5%	-1.7%
COc1ccc(CNc2ncncc2-c2c(C)noc2C)c(OC)c1	.	11.8%	8.9%	.	-3.7%	.
CCCc1nnc(SCc2ccc(OCC)cc2)n1N	-0.1%	-1.1%	-89.9%[10 µM]	28.2µM*	-8.0%	?
Cc1ccc(/C=C2/SC(=O)NC2=S)o1	?	14.1µM*	-3.4%	.	.	-2.9%
Cc1ccc(Cl)cc1NC(=O)CC(O)(C(F)(F)F)C(F)(F)F	9.9%	-0.2%	-20.7%	-10.5%	?	15.8µM*
CCOC(=O)c1cc(-c2ccco2)nn1-c1ccc(C)cc1	-13.4%	14.1µM*	-42.4%	.	-22.1%[46 µM]	17.7%
O=C(c1csc2c1CCCC2)N1CCCCC1	7.0%	0.2%	27.8%	1.58µM*	2.4%	-12.4%
COc1ccc(NC(=O)C(=O)NCC(c2cccnc2)N2CCc3ccccc3C2)cc1 (centres undefined)	.	.	.	.	14.1µM*	.
CCN(CC)S(=O)(=O)c1ccc(C)c(NC(=S)NNC(=O)C2CC2)c1	3.3%	8.91µM*	?	-18.1%	-1.1%	-3.1%
CCOC(=O)c1noc(C)c1C(=O)Nc1nc(C)cc(C)n1	-10.7%	20µM*	-22.1%	.	.	7.8%
O=C(NC1CCCC1)c1ccc(CSc2nc3ccncc3n2Cc2ccc(F)cc2)cc1	-3.3%	-6.8%	.	3.16µM*	-11.3%	5.3%
N#CC(C#N)=C1C=CC=CN1/C(=C\c1ccco1)C(=O)c1ccc(Cl)cc1	-11.6%	-7.4%	?	20µM*	?	3.55µM*
C[C@H]1C2=C3C(CC[C@H]4C(OCc5ccc(F)cc5C(F)(F)F)OC[C@](C)([C@@H]34)N(C(=O)OC(C)(C)C)C2)C2COC(=O)OCC21 (some centres undefined)	?	-3.1%	-41.1%	-14.7%	.	.
O=C(CSc1nnnn1-c1cccc2c1CCCC2)N1CCCC1	-1.1%	14.1µM*	-3.8%[10 µM]	-23.6%	-7.1%	-6.7%
CCOC(=O)c1c(NC(=O)c2cccs2)sc2c1CC(C)(C)OC2	?	?	-35.9%[0.074 µM]	?	?	-9.0%
O=C(c1ccc2ccccc2c1)C1CCCN(C(=O)c2noc3c2CCCC3)C1 (centres undefined)	7.4%	14.1µM*	.	.	.	.
CCc1ccc(NC(=O)c2c(C(=O)Nc3ccccc3)sc3nc(C)cc(=O)n23)cc1	-4.3%	0.891µM*	10.1%[10 µM]	.	?	10.7%
COc1ccc(/C=C/C(=O)c2cc(O)ccc2O)cc1	?	?	5.01µM*	?	.	.
O=C(O)COc1ccccc1/C=C1\SC(=Nc2ccc(F)cc2)N(c2ccc(F)cc2)C1=O	4.8%	-16.7%	-15.7%	.	.	11.3%
